# Bioassay records deposited in PubChem BioAssay by several laboratories.
# TIM10 inh – growth inhibitors of isogenic TIM10 control yeast, primary screen, counter-screen for tim10-1 yeast inhibitor project, luminescence, uHTS; inhibition, % at 10 µM; S. cerevisiae TIM10 strain growth, BacTiter-Glo luminescence, 24 h; AID 463195, 2010; hit rate 1.4% among 330,000;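 active = inhibition of 40% or more at the single tested concentration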;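 also: wild-type TIM10 isogenic control strain grown at permissive 25 °C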
# tim10-1 inh – growth inhibitors of tim10-1 mutant yeast, primary screen, luminescence, uHTS; S. cerevisiae tim10-1 ts strain growth, BacTiter-Glo, 24 h; inhibition, % at 20 µM; hit rate 2.2% among 330,000; AID 463190, 2010;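 active = inhibition of at least 40%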;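 also: mutant grown at 25 °C; 0% = DMSO wells with yeast and 100% = wells holding no yeast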
# tim23-1 inh – growth inhibitors of tim23-1 mutant yeast, primary screen, luminescence, uHTS; hit rate 1.3% among 330,000; inhibition, % at 20 µM; S. cerevisiae tim23-1 growth, BacTiter-Glo luminescence, 24 h;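 active = growth inhibition of the mutant yeast at or above 50%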;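 also: temperature-sensitive mutant grown at 25 °C; plate controls were DMSO-treated mutant yeast for no effect and medium wells lacking yeast for full effect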
# NLRP3 yeast inh – NALP3 inflammasome inhibitors in reconstituted yeast, primary screen, luminescence, uHTS; AID 2825, 2010; Yeast reconstituted NLRP3/ASC/caspase-1, beta-gal luminescence, 24 h; inhibition, % at 10 µM; hit rate 0.39% among 330,000;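 active = inhibition of 50% or more; inactive = inhibition below 50%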;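 also: plate controls were induced DMSO wells for no effect and uninduced yeast grown without galactose for full effect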
# NALP1 yeast inh – NALP1 inflammasome inhibitors in reconstituted yeast, colorimetric, S. cerevisiae, triplicate retest. S. cerevisiae NALP1/ASC/caspase-1 growth, X-gal OD620, 72 h. inhibition, % at 10 µM. AID 2071, 2009. hit rate 0.61% among 280,000; in the data active = inhibition mostly above about 24%, no sharp cut-off; inactive = mostly below about 32%
# SKKanGAS inh – S. pyogenes SKKanGAS growth inhibitors in kanamycin, primary screen, streptokinase expression inhibitor project, SKKanGAS strain, BacTiter-Glo luminescence | 6 h | inhibition, % at 7.5 µM | hit rate 1.3% among 300,000;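 active = mean replicate score, as percent of positive control median, at least 50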;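 also: strain carries kanamycin resistance gene driven by streptokinase promoter and grows in 40 µg/ml kanamycin; loss of luminescence reflects streptokinase promoter inhibition or plain growth inhibition; 0% = median of DMSO wells and 100% = positive control at its reference dose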
# tim10-1 confirm – growth inhibitors of tim10-1 mutant yeast, confirmation, single concentration, luminescence, S. cerevisiae; inhibition, % at 20 µM; hit rate 56% among 7,400; S. cerevisiae tim10-1 ts strain growth, BacTiter-Glo, 24 h; shares compounds with tim10-1 inh; AID 463213, 2010;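 active = inhibition of yeast growth at or above a set limit in either of two repeat tests at 20 µM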;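 also: tim10-1 mutant grown at permissive 25 °C to find synthetic lethal compounds; 0% = DMSO yeast wells and 100% = medium wells without yeast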
# The depositor's hits bear a star; ? = inconclusive; / = not tested or not shown. An excerpt weighted towards active compounds, which were near 4.9% of everything screened.
SMILES,TIM10 inh,tim10-1 inh,tim23-1 inh,NLRP3 yeast inh,NALP1 yeast inh,SKKanGAS inh,tim10-1 confirm
O=C(CSc1oc(-c2ccco2)nc1S(=O)(=O)c1ccc(Cl)cc1)NCC1CCCO1 (stereo not given),14.6,18.1,15.6,15.2,6.1,5.3,/
O=C1c2ccccc2CN1C(CO)Cc1ccccc1 (stereo not given),-0.9,5.6,0.0,-2.0,-4.6,-1.7,/
COc1ccc(Cl)cc1NC(=O)CN(C)C(=O)CSc1ccc2c(c1)OCCO2,-5.0,15.3,30.8,21.7,/,/,/
COc1ccccc1NC(=O)Nc1nc(CC(=O)Nc2ccc(OC)c(OC)c2)cs1,-2.5,-9.7,-12.6,1.2,/,3.7,/
Cc1cccc(C)c1OCC(=O)N=Nc1c(O)[nH]c2ccc(Br)cc12,32.2,52.5*,30.9,6.2,-7.1,16.8,34.6*
CCN(c1nc(C)cc(OC)n1)S(=O)(=O)c1ccccc1,3.2,40.4*,33.1,-36.3,-23.8,4.1,19.5
CCN(CC)S(=O)(=O)c1ccc(N2CC(C(=O)N3Cc4ccccc4CC3C(N)=O)CC2=O)cc1 (stereo not given),5.1,9.1,9.1,13.1,/,/,/
COc1ccc(CC(=O)NCCc2ccc(Cl)cc2Cl)cc1,-20.9,40.3*,27.5,6.3,-2.8,-2.0,17.4
O=C(C1=C[C@H](c2csc3ccccc23)C[C@H](OCc2ccc(CO)cc2)O1)N1CCCCCCC1,6.4,14.9,15.2,-7.9,/,20.2,/
CCOc1ccc(CN(C)C(C)C(=O)NCCc2ccc(F)cc2)cc1 (stereo not given),-4.9,3.4,6.3,26.0,25.4,-13.4,/
Cc1ccn(CCC(=O)N2CCc3ccccc32)n1,13.7,1.7,16.1,14.8,-17.1,-1.7,/
CCCN1C(=O)S/C(=C\c2ccc(N3CCOCC3)o2)C1=O,34.5,45.0*,23.2,21.0,28.5,-10.1,48.5*
COc1cc(Cl)cc2c1Sc1ccccc1/C2=C/CCN(C)C,35.4,41.7*,-67.8,9.4,16.4,7.7,29.1
Cc1ccc2oc(C(=O)N3CCN(Cc4nccn4C)CC3)c(C)c2c1,-2.9,0.4,2.8,8.4,17.6,-1.7,/
Cc1scc(C(=O)N/N=C/c2ccco2)c1C,5.3,-11.1,14.7,-1.4,-4.9,-8.0,/
COc1ccccc1/C(C)=N/NC(=S)NCc1ccccc1,26.5,46.6*,49.3,28.9,-20.1,7.5,14.1
Oc1ccccc1N=N/C(=N/Nc1ccccc1O)c1ccccc1,7.6,-2.4,-1.4,17.6,/,7.2,/
Fc1ccc(Cn2nnnc2C(c2ccc(Cl)cc2)N2CCSCC2)cc1 (stereo not given),39.8,41.9*,35.3,10.8,34.8,0.4,31.2
COc1cnc(-c2ccccn2)nc1Oc1cccc(C(F)(F)F)c1,21.0,44.1*,37.5,28.7,7.0,37.6,21.8
COc1cnc(-c2ccccn2)nc1Sc1ccc(Cl)cc1,37.7,43.2*,35.7,40.3,-0.5,?,30.5
COc1cc2c(cc1OC)CN(C(=O)c1ccc(-c3ccccc3)cc1)CC2,23.7,49.3*,44.0,10.6,30.2,20.1,37.9*
O=C(CNC(=O)c1cccnc1)N=Nc1c(O)[nH]c2c(Br)cc(Br)cc12,-15.2,10.5,-4.6,18.3,7.1,14.1,/
CC(C)c1ccccc1NC(=O)CN1C(=O)c2ccccc2C1=O,-3.9,2.3,18.1,12.2,22.5,-2.4,/
CCc1ccc2oc(C(=O)N3CCN(c4ccccc4OC)CC3)cc(=O)c2c1,11.6,48.3*,39.1,16.5,4.4,2.7,17.7
COc1ccc(CN(C(=O)CN2C(=O)C(C)Oc3ccccc32)C2CCCC2)c(OC)c1 (stereo not given),30.8,41.4*,43.6,14.7,-3.6,0.1,28.9
CC1CCC2C(=O)N(c3cc(Cl)ccc3OC(=O)c3ccco3)C(=O)C2C1 (stereo not given),15.0,40.7*,41.5,3.3,4.7,18.0,34.0*
